Assay results published in PubChem BioAssay.
The source made the active and inactive calls.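 Rule for the calls, unless noted: active = compound raises insulin release from rat beta cells at 5 mM glucose, no numeric limit stated; inactive = the rest.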

What was measured:
[1] = stimulators of nuclear beta-catenin in C2C12, primary screen, imaging, WNT3A-conditioned medium, mouse C2C12, NPC library (AID 1117326; in the data active = nuclear beta-catenin stimulation mostly above about 4.2%, no sharp cut-off; inactive = mostly below about 10%; note: reference of the scale not given here); conditions: stronger effect = higher value
[2] = stimulators of insulin release from INS-1E, primary screen, cell-based, 5 mM glucose, NPC library (AID 1117329); conditions: rat INS-1E insulin secretion, at 10 µM, stronger effect = higher value; note: reference of the scale not given here
[3] = growth inhibition of GSK3B-pretreated HCT116 cells – cell-based, CellTiter-Glo, 0.2 to 20 µM (AID 1117336;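 active = compounds lowering colon cancer cell viability after pretreatment blocking the GSK3B kinase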); conditions: HCT116 viability after GSK3B inhibitor, at 20 µM, stronger effect = higher value
[4] = inhibition of endothelial tube formation, primary screen, imaging, VEGF stimulated, CD31 staining, tube area, NPC library (AID 1117340;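 active = compound that reduces growth-factor-driven endothelial tube area in a mixed cell culture, no cutoff stated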); conditions: VEGF-stimulated ADSC/ECFC co-culture, at 10 µM, stronger effect = higher value
[5] = glucagon-like peptide 1 release enhancers, primary assay, NCI-H716 cell line, NPC library (AID 1117341;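 active = compound raises GLP1 secretion from the human gut endocrine cells, with no numeric limit stated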; note: reference of the scale not given here); conditions: NCI-H716 cells, at 10 µM, stronger effect = higher value
[6] = HCT116 colon cancer cell growth inhibition, primary screen, CellTiter-Glo luminescence, NPC library (AID 1117342;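 active = compounds that lower survival of HCT116 colon cancer cells in the luminescence readout, no numeric limit stated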); conditions: at 20 µM (top of the series)
[7] = CellTiter-Glo luminescent readout of SW480 viability loss, NPC library primary (AID 1117343;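 active = compounds that lower viability of the colon cancer cells in the luminescence readout, with no numeric limit stated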); conditions: CellTiter-Glo luminescence; at 20 µM (top of the series)
[8] = decreased DLD-1 cellular survival, CellTiter-Glo luminescent readout, NPC compound collection, primary HTS (AID 1117346;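 active = compounds that lower survival of DLD-1 colon cancer cells in the luminescence readout, no cutoff given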); conditions: DLD-1 viability, CellTiter-Glo luminescence; at 20 µM (top of the series)

| SMILES | nuclear beta-catenin stimulation ([1]; at 10 µM) | nuclear beta-catenin stimulation ([1]; stimulation, at 2 µM) [%] | insulin secretion stimulation [2] | viability decrease [3] | tube area decrease [4] | GLP1 secretion stimulation [5] | inhibition of viability [6] | viability decrease (inhibition) [7] | viability decrease (inhibition) [8] |
| --- | --- | --- | --- | --- | --- | --- | --- | --- | --- |
| CCN(CC)CC(=O)Nc1c(C)cccc1C(=O)OC | 0% (inactive) | 0.3 | 0.7% (inactive) | -3% (inactive) | 27.1% (inactive) | 4.8% (inactive) | -7.9% (inactive) | -13.2% (inactive) | -17.2% (inactive) |
| CC(C)(C)C(=O)OCOC(=O)C1N2C(=O)CC2S(=O)(=O)C1(C)C (stereo unspecified) | -1.1% (inactive) | 1 | 1.4% (inactive) | 10.9% (inactive) | -21.6% (inactive) | -1.3% (inactive) | -4.1% (inactive) | -22.3% (inactive) | 4% (inactive) |
| CC(=O)OC[C@H]1O[C@@H](n2ncc(=O)[nH]c2=O)[C@H](OC(C)=O)[C@@H]1OC(C)=O | 14% (inactive) | 2.3 | 1.7% (inactive) | 47.3% (active) | 47.8% (active) | -0.6% (inactive) | 16.2% (inactive) | 26% (inactive) | -5.9% (inactive) |
| C[C@@H](O)[C@H]1C(=O)N2C(C(=O)O)=C(S[C@@H]3CN[C@H](CNS(N)(=O)=O)C3)[C@H](C)[C@H]12 | 2.9% (inactive) | 3 | -0.6% (inactive) | 14% (inactive) | -14% (inactive) | 0.3% (inactive) | 25.7% (inactive) | 3.1% (inactive) | -20.9% (inactive) |
| O=C(O)c1cc(O)c2c(c1)[O][Bi][O]2 | -2.2% (inactive) | 1 | -0.6% (inactive) | -0.3% (inactive) | 11.1% (inactive) | -0.5% (inactive) | 4.4% (inactive) | 26.3% (inactive) | 0.3% (inactive) |
| C[C@@H]1CCN(C(=O)[C@H](CCCN=C(N)N)NS(=O)(=O)c2cccc3c2NC[C@H](C)C3)[C@@H](C(=O)O)C1 | 0.3% (inactive) | -0.5 | 1.35% (inactive) | -9.7% (inactive) | -5.4% (inactive) | 1.4% (inactive) | -3% (inactive) | -23.6% (inactive) | 0.9% (inactive) |
| O=C1OC2(c3ccccc31)c1cc(Br)c(O)c(Br)c1Oc1c2cc(Br)c(O)c1Br | -0.8% (inactive) | -2.9 | 0.5% (inactive) | 32.8% (inactive) | -24.2% (inactive) | 17.7% (inactive) | 7.8% (inactive) | 24.1% (inactive) | -5.4% (inactive) |
| CCOC(=O)[C@H](CCc1ccccc1)N[C@@H](C)C(=O)N(CC(=O)O)C1Cc2ccccc2C1 | 1% (inactive) | 0.4 | 1.15% (inactive) | -0.3% (inactive) | 4.9% (inactive) | 3.1% (inactive) | 10.2% (inactive) | -7.1% (inactive) | -2.9% (inactive) |
| CCCCCCCCCCCCOS(=O)(=O)O | 2.3% (inactive) | 1.9 | 0.9% (inactive) | -7.5% (inactive) | 4.9% (inactive) | 15.2% (inactive) | -7.97% (inactive) | -57.7% (inactive) | -12.9% (inactive) |
| CN1C(CSCC(F)(F)F)Nc2cc(Cl)c(S(N)(=O)=O)cc2S1(=O)=O (stereo unspecified) | -0.4% (inactive) | -1.1 | 6.7% (inactive) | -2.8% (inactive) | -10.7% (inactive) | 1.3% (inactive) | 30.1% (inactive) | -4.4% (inactive) | -7.1% (inactive) |
| CC(O)CCCCn1c(=O)c2c(ncn2C)n(C)c1=O (stereo unspecified) | -0.6% (inactive) | 3.3 | 3.75% (inactive) | 15.3% (inactive) | -9.4% (inactive) | -3.4% (inactive) | 0.8% (inactive) | 3.8% (inactive) | 6.4% (inactive) |
| O=C(CN1CCNCC1)NC1CCCCC1 | -0.7% (inactive) | 0.3 | 5% (inactive) | -3.9% (inactive) | 13.7% (inactive) | 1% (inactive) | 7.2% (inactive) | 16.3% (inactive) | 4.5% (active) |
| COc1cc(S(N)(=O)=O)cc(C(=O)O)c1OC | -0.6% (inactive) | 3.5 | 1.2% (inactive) | 16.8% (inactive) | -3.6% (active) | -1% (inactive) | 23.4% (inactive) | 18.9% (inactive) | -9.9% (inactive) |
| CCCCC(C)(O)CC=C[C@H]1[C@H](O)CC(=O)[C@H]1CCCCCCC(=O)OC (stereo partly specified) | -0.9% (inactive) | 2.4 | 0.9% (inactive) | -0.5% (inactive) | -9.4% (inactive) | -1.9% (inactive) | -12.9% (inactive) | -17.2% (inactive) | 66.4% (active) |
